Here are results for 23 compounds from PubChem BioAssay AID651582 (Sanford-Burnham Center for Chemical Genomics, 2012).

Out of some 230,000 compounds screened, about 1,500 (0.65%) were called active.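 The calls were made as follows: active = pattern-corrected inhibition of lipid staining of at least 50% with the nuclear-stain viability signal not falling by more than 50%; inactive = the rest, inconclusive results apart.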 The sample as a whole holds a higher share of actives than the screen did.

The experiment in a line: TAG lipid buildup reduction in H9c2 cells – cell-based, uHTS, fluorescence, primary screen (AID 651582).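 As to inhibition: 0% = DMSO wells and 100% = triacsin C control wells.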 As to conditions: Nile Red lipid (TAG) fluorescence, at 12.5 µM, cells loaded with 200 µM oleic acid; DAPI nuclei signal change (viability), lower = more cytotoxic: measured here: DAPI nuclei count viability; inhibition: stronger effect = higher value.
The term inhibition denotes the change of the read-out against control, counted positive when it falls. For the compound `O=C(Nc1cccc(C(=O)O)c1)/C(=C\c1ccccc1)NC(=O)c1ccc(Br)o1`, the DAPI nuclei signal change (viability), lower = more cytotoxic is -3.36% and the inhibition was 6.66% (inactive).

As for `Cc1ccc(/C=N/NC(=S)NC2CCCCC2)o1`, the DAPI nuclei signal change (viability), lower = more cytotoxic was -2.44% and the inhibition is 15.8% (inactive).

As to `COc1ccc(CN2CCN(C(=O)c3cc(C4CC4)nn3-c3ccccc3)CC2)cc1F`, the DAPI nuclei signal change (viability), lower = more cytotoxic is -2% and the inhibition is 7.6% (inactive).

Regarding `CN(C)CCNC(=O)c1cccc(-c2cnc3c(NC=O)cc(-c4cccc(C(F)(F)F)c4)cn23)c1`, the DAPI nuclei signal change (viability), lower = more cytotoxic was -5.39% and the inhibition was 55.2% (active).

As to `CN(C)CCCN(C(=O)COc1ccccc1)c1nc2c(Cl)cccc2s1`, the DAPI nuclei signal change (viability), lower = more cytotoxic was found to be -0.936% and the inhibition was 15.4% (inactive).

Regarding `CCOC(=O)N1CCN(C(=O)c2ccccc2N(Cc2ccccc2)S(=O)(=O)c2ccc(OC)cc2)CC1`, the DAPI nuclei signal change (viability), lower = more cytotoxic came out at -41% and the inhibition was 53.3% (active).

Regarding `COc1cccc(NC(=O)C2(C)CCN2Cc2ccccc2Cl)c1` (stereo unspecified), the DAPI nuclei signal change (viability), lower = more cytotoxic is 10.6% and the inhibition is -19.4% (inactive).

For the compound `CSc1nc2ccc(NC(=O)c3c(F)cccc3F)cc2s1`, the DAPI nuclei signal change (viability), lower = more cytotoxic is 1.73% and the inhibition was -11.3% (inactive).

For `O=C(Nc1ccccc1Cl)Nc1cccc2cccnc12`, the DAPI nuclei signal change (viability), lower = more cytotoxic came to 2.86% and the inhibition is 20.5% (inactive).

Regarding `CCOc1ccc(-n2c(O)c(/C=N/Nc3nnc(C)c(=O)[nH]3)c3ccccc3c2=O)cc1`, the DAPI nuclei signal change (viability), lower = more cytotoxic came to 5.58% and the inhibition was -10.7% (inactive).

Turning to `COc1ccc(C(=O)OCC(=O)Nc2cc(C)on2)cc1F`, the DAPI nuclei signal change (viability), lower = more cytotoxic was -5.17% and the inhibition was 7.73% (inactive).

Turning to `CCOC(=O)Cc1ncccc1C(=O)Nc1ccc(OC(F)(F)F)cc1`, the DAPI nuclei signal change (viability), lower = more cytotoxic came to -10.3% and the inhibition was -0.736% (inactive).

Turning to `COc1ccc(CNC(=O)CNC(=O)c2sc3ccccc3c2Cl)cc1OC`, the DAPI nuclei signal change (viability), lower = more cytotoxic amounted to -2.17% and the inhibition is 10.6% (inactive).

For `O=C(Nc1cc(Cl)ccc1N1CCOCC1)c1ccc(N2CCCC2=O)cc1`, the DAPI nuclei signal change (viability), lower = more cytotoxic was -2.51% and the inhibition is 10.9% (inactive).

On to `COc1ccc(/C=C2/CCCc3ccccc3C2=O)cc1`, for which the DAPI nuclei signal change (viability), lower = more cytotoxic is -45.7% and the inhibition is 59.8% (active).

Turning to `COC(=O)Nc1nc2ccc(Sc3ccccc3)cc2[nH]1`, the DAPI nuclei signal change (viability), lower = more cytotoxic is -43.5% and the inhibition was 58.7% (active).

Turning to `Cc1cccc(C(=O)Nc2nnc(S(=O)(=O)N3CCCCCC3)s2)c1`, the DAPI nuclei signal change (viability), lower = more cytotoxic worked out at -4.18% and the inhibition was 6.02% (inactive).

In the case of `C(=N\N1CCN(c2ccccn2)CC1)/C1=C(N2CCOCC2)C(=C/c2ccccc2)/CC1`, the DAPI nuclei signal change (viability), lower = more cytotoxic was 12.6% and the inhibition is 8.28% (inactive).

`CN1CCC(N(C)S(=O)(=O)c2ccc(NC(=O)c3cccc(C#N)c3)cc2)CC1`: the DAPI nuclei signal change (viability), lower = more cytotoxic is -3.7% and the inhibition is 15.9% (inactive).

In the case of `CNC(=O)c1ccc(NC(=O)c2cccc(C(F)(F)F)c2)cc1`, the DAPI nuclei signal change (viability), lower = more cytotoxic was found to be -4.98% and the inhibition is -1.2% (inactive).

As to `C=CCC[C@H](Cc1ccc(F)cc1)C(=O)OC[C@H](C)NC(=O)[C@H](CC=C)CC(=O)N(CCO)Cc1ccccc1`, the DAPI nuclei signal change (viability), lower = more cytotoxic is -5.64% and the inhibition is 27.4% (inactive).

For `COc1ccc(C(=O)N(C)Cc2ccc(OC)c(OC)c2OC)cc1S(=O)(=O)N1CCOCC1`, the DAPI nuclei signal change (viability), lower = more cytotoxic amounted to -5.3% and the inhibition is 8.22% (inactive).

As to `O=C(COC(=O)c1ccccn1)NNC(=O)c1ccc(Br)cc1`, the DAPI nuclei signal change (viability), lower = more cytotoxic is 1.16% and the inhibition was 11.9% (inactive).
